Screening results as filed in PubChem BioAssay.
Insulin prom up: insulin promoter activators in MIN6 cells, imaging, high-content screening, mouse beta cells; AID 1625, 2009; actives 0.3% (n = 190,000); MIN6 insulin promoter-GFP reporter; stronger effect = higher value; z-score at 5 µM;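 active means z-score above 3 at 5 µM with at least 500 cells counted in the well; inconclusive means wells under 500 cells, flagged as cytotoxic or low count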
INS promoter inh: inhibitors of insulin promoter-driven GFP, primary screen, imaging, TRM-6 cells (human fetal islet line), eGFP reporter, cell count; actives 0.9% (n = 130,000); inhibition, % at 2 µM; reporter expression induced with tamoxifen;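 active means inhibition above the mean plus 3 SD, with well images judged a real hit on visual review, cut at about 60% in these data, passing the limit was not always enough; inconclusive means inhibition over the cutoff but images rejected on review; inactive means inhibition not above the cutoff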
Efa HMGR inh: inhibitors of E. faecalis class II HMGR, primary screen, biochemical, Enterococcus faecalis. purified E. faecalis HMGR, NADPH absorbance 340 nm kinetic. inhibition, % at 10 µM. actives 0.41% (n = 190,000). AID 1066, 2008;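 active means inhibition above a set limit, the median over all tested compounds plus 3 SD, cut at about 9.5% in these data; inconclusive means no clear call, values can overlap the other calls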;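 further: enzyme runs in reverse so mevalonate oxidation gives rising NADPH absorbance; 0% = complete reaction with DMSO and 100% = background rate lacking mevalonate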
Autophagy mod: autophagy modulators in MEF cells, primary screen, imaging, high-content, MEF GFP-LC3; MEF GFP-LC3 puncta imaging; test concentration mostly 10 µM; calls only at 10 µM (by protocol); actives 0.98% (n = 190,000); AID 463193, 2010;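 active means percentage of spot-positive cells more than 3 SD above its plate mean, without a fluorescence outlier flag or 80% toxicity; inconclusive means no clear call, values can overlap the other calls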;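 further: spot-positive cell cutoff set from DMSO-treated cells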
The depositor's hits bear a star; i = inactive; u = inconclusive; x = no result shown; + = active, no number; ! = not confirmed by another sample. In the library only some 1.9% were active in any assay of this set; here they are far more common.

SMILES	Insulin prom up	INS promoter inh	Efa HMGR inh	Autophagy mod
Cc1ccc(-c2cc(-c3ccc(C)cc3)[n+](C)o2)cc1	u	79*	-5	i
c1ccc2c(c1)[nH]c1cnccc12	x	36	-10	i
CC1CCCC(C2(O)C(=O)Nc3ccccc32)C1=O (stereo not drawn)	5.6*	-4	-2	i
O=c1[nH]c(=O)n(-c2ccc(F)cc2)c(O)c1C=Nc1ccccc1N1CCCC1	4.4*	-22	-7	i
CCOP(=O)(OCC)C1(O)C(=O)Nc2ccccc21 (stereo not drawn)	x	0	-1	i
O=c1[nH]sc2cc(F)ccc12	-0.94	-6	-11	i
C[C@H]1O[C@@H](O[C@H]2[C@@H](O)C[C@H](O[C@H]3[C@@H](O)C[C@H](O[C@H]4CC[C@@]5(C)[C@H](CC[C@@H]6[C@@H]5CC[C@]5(C)[C@@H](C7=CC(=O)OC7)CC[C@]65O)C4)O[C@@H]3C)O[C@@H]2C)C[C@H](O)[C@@H]1O	x	100*	-6	i
O=c1c2cc(Br)ccc2[nH]c(=S)n1-c1ccccc1	1.2	73*	-6	i
CCc1ccccc1N1C(=O)/C(=C/c2ccc(N3CCN(C)CC3)o2)C(=O)NC1=S	3.4*	-60	4	i
CC(=O)NN1C(=O)c2ccccc2NC1c1cccnc1 (stereo not drawn)	x	-71	-3	i
O=C(Nc1ccc(Cl)cc1C(=O)c1ccccc1)c1ccc(Br)o1	0.5	-69	5	i
C[C@H]1CCCC(=O)CCCCCc2cc(O)cc(O)c2C(=O)O1	x	-118	3	i
CN(C)C(=S)SSC(=S)N(C)C	u	100*	-5	+
CCc1ccc(C(=O)C23CN4CN(CN(C4)C2)C3)cc1	x	-29	12*	i
Cc1c2ccncc2c(C)c2c1[nH]c1ccccc12	x	-355	x	+
CCOC(=O)CCN=Cc1c(O)n(-c2ccc(Br)cc2)c(=O)[nH]c1=O	-0.01	-9	-1	i
CCc1c(C(=O)NN2C(=O)C3C4CCC(O4)C3C2=O)csc1C (stereo not drawn)	0.19	-8	1	i
CC1(C)CC(n2[nH]c(=O)c3c2NC(=O)CSC3c2ccccc2)CCO1 (stereo not drawn)	0.22	43	0	i
CC1=CC(=C2C(=O)NC(=S)NC2=O)C=C(C(F)(F)F)N1Cc1ccccc1	-0.16	-407	1	+
Cc1cc2c(C(C)C)c(O)c(O)c(C=O)c2c(O)c1-c1c(C)cc2c(C(C)C)c(O)c(O)c(C=O)c2c1O	x	62*!	7	i
COc1ccc(CC2c3cc(OC)c(OC)cc3CCN2C)cc1OC (stereo not drawn)	0.35	x	0	i
COc1ccc(C[C@@H]2c3cc(O)c(OC)cc3CCN2C)cc1O	0.02	29	20*	i
Cn1c(O)c(N=Nc2cccc(S(=O)(=O)N3CCOCC3)c2)c(=O)n(C)c1=O	-0.17	-6	6	i
COc1ccc(C(=O)C23CN4CN(CN(C4)C2)C3)cc1	-0.39	-18	1	i
O=C1CN(C(=O)CN2CCCCC2)C(c2ccccc2)c2cc(Br)ccc2N1 (stereo not drawn)	-0.25	-47	1	i
C[C@@H]1O[C@@H](O[C@H]2C[C@@H](O)[C@]3(CO)[C@H]4[C@H](O)C[C@]5(C)[C@@H](C6=CC(=O)OC6)CC[C@]5(O)[C@@H]4CC[C@]3(O)C2)[C@H](O)[C@H](O)[C@H]1O	x	-355	-7	i
